An excerpt weighted towards active compounds, which were near 1.4% of everything screened.
GLS inhibitor – blocks human kidney-isoform glutaminase activity. AID 624170. Potency, µM (top dose mostly 45.5 µM), actives largely listed as inhibitors. GLS enzymatic activity, qHTS titration. 410,000 tested, 0.21% active. O94925
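Read-out is an Amplex red fluorescence increase coupled through glutamate oxidase and HRP, measured before and after 30 min room-temperature incubation. hKGA is in 45 mM KH2PO4 (pH 8.2) with 0.02% Tween-20; glutamine added as 1mM solution.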
N370S GC – inhibitors or activators of N370S glucocerebrosidase for Gaucher disease | Potency, µM (top dose mostly 59.4 µM), actives largely listed as inhibitors | N370S GC spleen homogenate, 4MU-glucoside fluorescence | P04062 | AID 2101 | 330,000 tested, 0.092% active
BRCA1 expr act – activators of BRCA1 expression | MCF7-BRCA1-FFLuc reporter, luminescence, 48 h; response scale: scaled: vehicle 0%, 10 µM genistein 100% | Potency, µM (top dose mostly 46.1 µM), actives largely listed as activators | 380,000 tested, 1.1% active | AID 624202; note: nearly all actives have a fitted effect of over 80% in size
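Quantitative HTS in MCF7 cells stably reporting BRCA1 expression via firefly luciferase. Compound treatment lasts 48 h at 37 °C in phenol-red free MEM. Activation is expressed relative to genistein at 10 microM and DMSO.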
TSHR antag – blocks TSH signaling through the human TSH receptor; P16473; TSHR-expressing cells, TSH-stimulated cAMP HTRF, 2 h; hits give low values; activity change, negative = inhibition, % at 11.5 µM; 330,000 tested, 0.2% active;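 active = activity change below a set negative limit, meaning inhibition stronger than a set level, cut at about -70% in these data; inconclusive = activity change between two set negative limits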
Target sequence (P16473 whole entry, looked up): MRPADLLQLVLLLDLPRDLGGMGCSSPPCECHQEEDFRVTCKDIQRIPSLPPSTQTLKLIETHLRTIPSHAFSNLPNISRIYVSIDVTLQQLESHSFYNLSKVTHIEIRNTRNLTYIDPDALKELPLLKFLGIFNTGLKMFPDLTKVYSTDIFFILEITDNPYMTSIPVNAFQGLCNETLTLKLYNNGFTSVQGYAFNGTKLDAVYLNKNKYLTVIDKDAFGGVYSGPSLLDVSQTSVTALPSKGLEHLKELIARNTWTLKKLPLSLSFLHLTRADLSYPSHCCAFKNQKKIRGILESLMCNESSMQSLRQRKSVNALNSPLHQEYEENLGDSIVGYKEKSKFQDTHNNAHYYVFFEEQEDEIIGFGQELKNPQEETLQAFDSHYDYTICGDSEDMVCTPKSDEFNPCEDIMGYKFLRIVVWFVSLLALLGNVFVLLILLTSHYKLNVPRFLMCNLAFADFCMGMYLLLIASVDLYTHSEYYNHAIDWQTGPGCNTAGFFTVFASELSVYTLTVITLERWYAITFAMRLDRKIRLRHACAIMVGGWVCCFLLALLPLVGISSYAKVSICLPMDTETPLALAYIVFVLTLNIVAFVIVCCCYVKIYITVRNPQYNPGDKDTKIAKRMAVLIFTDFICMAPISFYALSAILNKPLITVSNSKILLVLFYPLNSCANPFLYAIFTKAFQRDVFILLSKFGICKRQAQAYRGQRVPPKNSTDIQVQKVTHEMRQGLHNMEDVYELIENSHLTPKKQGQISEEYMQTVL
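Antagonism was scored as loss of TSH-driven cAMP in TSHR cells, stimulated with 4nM TSH (EC80) for 2 hours at 37 deg C and detected by homogeneous HTRF competition immunoassay.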
TCR activator – T cell receptor activation | AID 504894 | Potency, µM (top dose mostly 9.22 µM), most hits filed as activators | 330,000 tested, under 10 active | primary human leukocytes, anti-CD3, IL-2 HTRF, 48 h
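Using a-CD3 beads without co-stimulation, primary human leukocytes were exposed to compounds for 48 hr. An HTRF IL-2 kit measured the cytokine, with europium-to-d2 energy transfer producing emission at 665nm upon 320nm excitation.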
p53 reactivation – restores transcriptional activity of mutant p53 | H1299 p53-A138V BP100-luciferase reporter, luminescence, 24 h | Potency, µM (series often up to 92.2 µM), hits mostly activators | 320,000 tested, 0.063% active | AID 504706; note: nearly all actives have a fitted effect of over 45% in size
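p53-null H1299 cells stably carrying temperature-sensitive p53-A138V and a BP100-luciferase reporter were pinned with compounds (4-point, 1:5 series) and held 24 hrs at 37 deg C. Luminescence was read 10 min after detection reagent.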
Numbers stand for hits; ! = not active in a repeat. Unless noted, calls come from the whole dose curve; as a rule, active = well fitted curve in the direction sought with a large enough effect; inconclusive = small, poorly fitted or top-dose-only effect, or another doubt; inactive = no such curve, though single readings can be large; an effect the other way counts as inactive or inconclusive.

Results for O=C(Cn1c(=O)n(Cc2ccc(F)cc2)c(=O)c2sc3ccccc3c21)NCc1ccccc1Cl ?
GLS inhibitor: inactive; BRCA1 expr act: inactive

What do the screens show for `C1=CN2CC=Cc3cc(/C=C/c4ccnc5ccccc45)cc(c32)C1`?
BRCA1 expr act: inactive

How did CCOC(=O)c1ccc2[nH]c3c(c2c1)CCCCC3=O do in these assays?
GLS inhibitor: inactive; N370S GC: inactive; BRCA1 expr act: 3.98µM; TSHR antag: inactive; TCR activator: inactive; p53 reactivation: inactive

Results for COc1ccc(CNCC(O)COc2ccc3[nH]c(=O)ccc3c2)cc1OC (stereo not drawn) ?
GLS inhibitor: inactive

How did O=[N+]([O-])c1ccc(N=Nc2ccc(O)cc2O)cc1 do in these assays?
GLS inhibitor: inactive; N370S GC: inactive; BRCA1 expr act: inactive; TSHR antag: -74; TCR activator: inactive; p53 reactivation: inconclusive

Results for CC(=O)Oc1c(I)cc(I)cc1C(=O)Nc1ccc(Cl)cc1 ?
GLS inhibitor: inactive; N370S GC: inactive; BRCA1 expr act: inactive; TSHR antag: -106.4; p53 reactivation: inactive

How did N.N.O=C(O)C1(C(=O)O)CCC1.[Pt+2] do in these assays?
TSHR antag: inactive

Results for O=C(COC(=O)c1c2c(nc3ccccc13)/C(=C/c1ccco1)CC2)NC1CCCC1 ?
GLS inhibitor: 17.8µM; N370S GC: inactive; BRCA1 expr act: inactive; TSHR antag: inactive; TCR activator: inactive; p53 reactivation: inactive

How did CC(=O)c1ccc(NC(=O)Nc2cccc3ccccc23)cc1 do in these assays?
GLS inhibitor: inactive; N370S GC: inactive; BRCA1 expr act: 3.98µM; TSHR antag: inactive; TCR activator: inactive; p53 reactivation: inactive

How did O=[N+]([O-])c1ccccc1OCc1nc(-c2cccs2)no1 do in these assays?
GLS inhibitor: inactive; N370S GC: inactive; BRCA1 expr act: 2.82µM; TSHR antag: inactive; TCR activator: inactive; p53 reactivation: inactive

Results for Nc1ccc(O)c2c1C(=O)c1ccccc1C2=O ?
GLS inhibitor: 7.94µM; N370S GC: inactive; BRCA1 expr act: inconclusive; TSHR antag: inactive; TCR activator: inactive; p53 reactivation: inactive

How did CCCCCCCC/C=C\CCCCCCCCCCCC(=O)O do in these assays?
N370S GC: inactive

How did O=C(CSc1nnc(-c2ccc(O)cc2)o1)N1CCOCC1 do in these assays?
GLS inhibitor: 8.91µM; N370S GC: inactive; BRCA1 expr act: inactive; TSHR antag: inactive; TCR activator: inactive; p53 reactivation: inconclusive

How did CCN1C(=O)c2ccccc2C1Nc1cccc(OCCN2CCCCC2)c1 (stereo not drawn) do in these assays?
GLS inhibitor: inactive

What do the screens show for `COc1cc2c(NC3CCN(C)CC3)nc(N3CCCN(C)CC3)nc2cc1OCCCN1CCCCC1`?
BRCA1 expr act: inactive

Results for CC[N+](CC)(CC)CCOC(=O)C(C1CCCC1)C1CCCC1 ?
GLS inhibitor: inactive

What do the screens show for `O=C(COC(=O)/C=C/c1ccccc1)Nc1ccc(Cl)cn1`?
GLS inhibitor: inactive; N370S GC: inactive; BRCA1 expr act: inactive; TSHR antag: inactive; TCR activator: inactive; p53 reactivation: inactive

Results for O=C1C2C3CCCC3=C3CCCC3C2C(=O)N1c1ccccc1Cl (stereo not drawn) ?
BRCA1 expr act: inactive

What do the screens show for `COc1ccccc1N=c1oc2cc(O)ccc2cc1C(N)=O`?
GLS inhibitor: inactive; N370S GC: inconclusive; BRCA1 expr act: 10µM; TSHR antag: inactive; TCR activator: inactive; p53 reactivation: inconclusive

Results for Cc1csc(NC(=O)Nc2cccc(Cl)c2)n1 ?
GLS inhibitor: inactive; N370S GC: inactive; BRCA1 expr act: inconclusive; TSHR antag: inactive; TCR activator: inactive; p53 reactivation: 28µM

How did CCOc1cccc2sc(N(Cc3cccnc3)C(=O)C3CCCCC3)nc12 do in these assays?
GLS inhibitor: inactive

Results for Fc1ccc2nc(N3CCOCC3)sc2c1 ?
GLS inhibitor: inactive; N370S GC: inactive; BRCA1 expr act: 11.2µM; TSHR antag: inactive; TCR activator: inactive; p53 reactivation: inactive

How did O=C(Nc1nc(-c2ccc3c(c2)OCO3)cs1)C1CC1 do in these assays?
GLS inhibitor: inactive; N370S GC: inactive; BRCA1 expr act: 4.47µM; TSHR antag: inactive; TCR activator: inactive; p53 reactivation: inconclusive

How did COc1ccc2c(COC(=O)c3n[nH]c4ccccc34)cc(=O)oc2c1 do in these assays?
GLS inhibitor: inactive; N370S GC: inactive; BRCA1 expr act: 4.47µM; TSHR antag: inactive; TCR activator: inactive; p53 reactivation: inconclusive

What do the screens show for `C[n+]1ccnc2ccccc21`?
BRCA1 expr act: inactive

How did COc1ccc2cc(-c3ccccc3)c(=O)oc2c1 do in these assays?
GLS inhibitor: inactive; N370S GC: inconclusive; BRCA1 expr act: inconclusive; TSHR antag: inactive; TCR activator: inactive; p53 reactivation: inconclusive

Results for O=C(NC1=NCCS1)c1ccc(Br)s1 ?
GLS inhibitor: inactive; N370S GC: inactive; BRCA1 expr act: 3.16µM; TSHR antag: inactive; TCR activator: inactive; p53 reactivation: inconclusive

Results for Cc1cc(C)n(-c2ccc(C(=O)NC3=NCCS3)cc2)n1 ?
GLS inhibitor: inactive; N370S GC: inactive; BRCA1 expr act: 11.2µM; TSHR antag: inactive; TCR activator: inactive; p53 reactivation: inactive

What do the screens show for `O=c1c(-c2ccc3c(c2)OCCO3)coc2cc(OC3OC(CO)C(O)C(O)C3O)ccc12` (stereo not drawn)?
GLS inhibitor: inactive; N370S GC: inactive; BRCA1 expr act: inconclusive; TSHR antag: inactive; TCR activator: inactive

Results for CN(Cc1cc(-c2ccccc2)on1)C(=O)c1cc(COc2c(F)cccc2F)on1 ?
GLS inhibitor: inactive; N370S GC: inactive; BRCA1 expr act: 11.2µM; TSHR antag: inactive; TCR activator: inactive; p53 reactivation: inactive

Results for COc1ccc(N2CCN(c3nccs3)CC2)cc1 ?
GLS inhibitor: inactive; N370S GC: inactive; BRCA1 expr act: 11.2µM; TSHR antag: inactive; TCR activator: inactive; p53 reactivation: inconclusive

Screening data as filed in PubChem BioAssay.
